Source: PubChem BioAssay (NCATS)
Inconclusive results are not listed. Entries that show only a call come without a potency. Active and inactive are the calls of the source. Unless noted, the call rests on the fitted dose curve; in most records, active means well fitted curve in the direction sought with a large enough effect; inconclusive means small, poorly fitted or top-dose-only effect, or another doubt; inactive means no such curve, though single readings can be large; an effect the other way counts as inactive or inconclusive.

Assays:
[1] = qHTS to identify inhibitors of the type 1 interferon - major histocompatibility complex class I in skeletal muscle: primary screen against the NCATS Pharmaceutical Collection (AID 1347407);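 further: luminescence of HiBiT knocked into endogenous HLA-B as interferon-induced MHC class I level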
Outline: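 Luminescence from HiBiT-tagged endogenous HLA-B*08:01 served as the read-out of IFN-beta-induced MHC class I in CRISPR-engineered C25cl48 myoblasts. Cells received 4 ng/ml IFN-beta plus compound (high final 46 uM, […]) for 24 h.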

[2] = molecular target: Protein phosphatase 1D (Homo sapiens) (UniProt O15297); test: RapidFire Mass Spectrometry qHTS Assay for Modulators of WT P53-Induced Phosphatase 1 (WIP1) (AID 1347424);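 further: amount of dephosphorylated VEPPL-S-QETFS peptide product formed by WIP1; series mostly up to about 63 µM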
Protein phosphatase 1D (Homo sapiens), sequence (O15297 whole entry, looked up): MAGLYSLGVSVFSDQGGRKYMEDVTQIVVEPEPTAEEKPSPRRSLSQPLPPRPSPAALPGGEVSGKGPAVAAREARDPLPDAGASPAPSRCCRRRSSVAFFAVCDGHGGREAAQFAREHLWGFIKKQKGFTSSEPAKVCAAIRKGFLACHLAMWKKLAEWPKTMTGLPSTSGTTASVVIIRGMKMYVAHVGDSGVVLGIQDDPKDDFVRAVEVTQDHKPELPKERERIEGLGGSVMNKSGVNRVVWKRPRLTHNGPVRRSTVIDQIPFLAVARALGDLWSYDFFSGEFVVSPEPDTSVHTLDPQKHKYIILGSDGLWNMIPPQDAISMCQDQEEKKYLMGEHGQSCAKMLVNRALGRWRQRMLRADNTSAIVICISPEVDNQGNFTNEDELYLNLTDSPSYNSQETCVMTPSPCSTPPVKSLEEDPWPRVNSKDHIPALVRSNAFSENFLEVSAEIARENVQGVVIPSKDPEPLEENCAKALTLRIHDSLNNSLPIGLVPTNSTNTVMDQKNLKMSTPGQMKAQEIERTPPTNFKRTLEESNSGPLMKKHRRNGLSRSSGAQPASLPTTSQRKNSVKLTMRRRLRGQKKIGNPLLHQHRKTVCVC
Outline: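 WIP1 (10 nM final) was preincubated 1 h at room temperature with compounds in Tris-HCl pH 7.5, 30 mM MgCl2, TCEP, EGTA, BSA; 2 uM VEPPL-pS-QETFS phosphopeptide was added for 5 min, quenched with formic acid, and dephosphorylated product quantified by RapidFire MS.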

[3] = molecular target: Protein phosphatase 1D (Homo sapiens) (UniProt O15297); test: Rhodamine-PBP qHTS Assay for Modulators of WT P53-Induced Phosphatase 1 (WIP1) (AID 1347425)
Outline: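 5 nM WIP1 + 10 uM Rh-PBP, 50 mM Tris pH 7.5, 30 mM MgCl2, 1 mM TCEP, 0.1 mM EGTA, BSA; cpds pinned, 1 hr RT; + 10 uM phosphopeptide; fluorescence 1-min reads x 11 min; delta = f1 - f0.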

[4] = molecular target: Calcium and integrin-binding protein 1 (Homo sapiens) (UniProt Q99828); test: Primary qHTS for Identification of Calcium Integrin Binding Protein 1 (CIB1) Competitor (AID 1508620);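 further: GST tagged CIB1 binding a fluorescein labelled alphaIIb integrin peptide tracer; top concentration of the series differs between compounds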
Calcium and integrin-binding protein 1 (Homo sapiens), sequence (Q99828 whole entry, looked up): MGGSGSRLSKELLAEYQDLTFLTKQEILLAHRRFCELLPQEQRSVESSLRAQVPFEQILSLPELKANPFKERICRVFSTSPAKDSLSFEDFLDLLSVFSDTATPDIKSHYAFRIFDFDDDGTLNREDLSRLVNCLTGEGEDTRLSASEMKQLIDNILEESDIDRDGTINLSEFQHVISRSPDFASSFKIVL
Outline: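 Fluorescence polarization competition: CIB1-GST (1 uM final) preincubated with compound 15 min at room temperature, then FITC-labeled alphaIIb peptide (100 nM final) added for another 15 min. Polarization read at Ex 480/Em 540.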

[5] = Primary qHTS for small molecule stabilizers of the endoplasmic reticulum resident proteome: Secreted ER Calcium Modulated Protein (SERCaMP) assay (AID 1508630)
Outline: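 GLuc-SERCaMP-expressing SH-SY5Y cells, pretreated 16 h with compound, are challenged with thapsigargin to empty ER calcium stores; after 4 h, coelenterazine is added directly to the medium and luminescence is imaged.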

[6] = A High-Content qHTS Against Drug Library for the Identification of Small Molecules that Inhibit DYT1 Early Onset Primary Dystonia-Associated Cell Pathology (AID 1645839; calls by dose curve; further: series mostly up to about 46 µM)
Outline: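 Readout: %pathology, the punctate EGFP-TorsinA distribution from imaging, as the primary channel and cell count as the toxicity counterscreen. HEK293 Flp-In cells expressing delE TorsinA were induced with tetracycline and treated with compound for 48 h.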

[7] = molecular target: Cytochrome P450 2D6 (Homo sapiens) (UniProt P10635); test: Cytochrome P450 family 2 subfamily D member 6 (CYP2D6) small molecule antagonists: luciferase biochemical (cell-free) qHTS assay (AID 1645840; active means well fitted curve in the direction sought with a large enough effect in the repeat runs; an effect the other way counts as inactive or inconclusive; further: nearly all actives have a fitted effect of over 55% in size; further: potency means the concentration at half of the fitted maximal effect)
Cytochrome P450 2D6 (Homo sapiens), sequence (P10635 whole entry, looked up): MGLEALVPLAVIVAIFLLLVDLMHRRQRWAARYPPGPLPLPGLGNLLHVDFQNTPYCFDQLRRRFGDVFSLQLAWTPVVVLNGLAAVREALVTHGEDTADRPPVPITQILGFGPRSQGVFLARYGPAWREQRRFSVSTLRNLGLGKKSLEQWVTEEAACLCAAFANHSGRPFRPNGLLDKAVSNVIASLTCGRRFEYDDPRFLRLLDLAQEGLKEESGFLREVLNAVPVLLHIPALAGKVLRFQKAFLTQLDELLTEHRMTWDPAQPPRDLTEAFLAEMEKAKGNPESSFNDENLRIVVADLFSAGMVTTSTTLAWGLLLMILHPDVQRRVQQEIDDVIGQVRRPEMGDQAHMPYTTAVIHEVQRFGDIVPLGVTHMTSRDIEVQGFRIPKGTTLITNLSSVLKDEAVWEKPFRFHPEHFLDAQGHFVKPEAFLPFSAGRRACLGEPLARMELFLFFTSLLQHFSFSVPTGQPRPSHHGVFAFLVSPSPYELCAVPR
Outline: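 P450-Glo luminescent screen: recombinant CYP2D6 enzyme–proluciferin substrate mix preincubated with compound 10 min at room temperature, then NADPH regeneration added for 1 h at room temperature. Detection reagent added for 20 min; luciferin light read as relative luminescence units.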

[8] = Primary qHTS for inhibitors of La Crosse Virus (LACV) - induced cell death in SH-SY5Y cells (AID 1508616);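 further: top concentration of the series differs between compounds; higher means more rescue of cells from virus-induced death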
Outline: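 Protection against LACV-induced cell death is scored in SH-SY5Y cells exposed to compounds and virus (0.01 MOI) for 6 days. Data normalized to virus-infected DMSO wells and virus-free DMSO wells.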

Row | Structure (SMILES) | outcome [1] | outcome [2] | outcome [3] | outcome [4] | outcome [5] | Potency [6] | Potency [7] | outcome [8]
1 | CC(=O)NCc1c(I)c(NC(C)=O)c(I)c(C(=O)O)c1I | inactive | inactive | inactive | inactive | inactive | inactive | – | –
2 | CCOc1cc(NC(C)=O)ccc1C(=O)OC | inactive | inactive | inactive | inactive | – | inactive | inactive | –
3 | CC(C)CCCC(C)CCCC(C)CCCCC(C)CCCC(C)CCCC(C)C (stereo not drawn) | inactive | inactive | inactive | inactive | inactive | inactive | inactive | –
4 | COC(=O)c1ccc(O)cc1 | inactive | inactive | inactive | – | inactive | inactive | inactive | –
5 | CCCNC(C)C(=O)Nc1c(C)csc1C(=O)OC (stereo not drawn) | inactive | inactive | – | inactive | inactive | inactive | – | inactive
6 | C[N+]1(C)CCCC(OC(=O)C(O)(c2ccccc2)c2ccccc2)C1 (stereo not drawn) | inactive | inactive | inactive | inactive | – | inactive | 12.3 µM (active) | –
7 | COc1ccc(-c2cc(=O)c3c(O)cc(O[C@@H]4O[C@H](CO[C@@H]5O[C@@H](C)[C@H](O)[C@@H](O)[C@H]5O)[C@@H](O)[C@H](O)[C@H]4O)cc3o2)cc1O | inactive | inactive | inactive | – | inactive | – | inactive | inactive
8 | Cc1ccsc1/C=C/C1=NCCCN1C | inactive | inactive | inactive | inactive | inactive | inactive | – | –
9 | CN1CCCN=C1COC(=O)C(O)(c1ccccc1)C1CCCCC1 (stereo not drawn) | inactive | inactive | inactive | inactive | inactive | inactive | 1.23 µM (active) | –
10 | COc1ccc(NS(=O)(=O)c2ccc(N)cc2)nn1 | inactive | inactive | inactive | – | – | inactive | – | inactive
11 | CCCNC(C)(C)COC(=O)c1ccccc1 | inactive | inactive | – | inactive | inactive | inactive | – | inactive
12 | O=c1[nH]c2cc(C(F)(F)F)c(N3CCOCC3)cc2n(CP(=O)(O)O)c1=O | inactive | inactive | inactive | inactive | inactive | inactive | inactive | –
13 | Nc1ncnc2c1ncn2[C@@H]1O[C@H](COP(=O)(O)O)[C@@H](O)[C@H]1O | inactive | inactive | inactive | inactive | inactive | inactive | inactive | –
14 | CC[N+](CC)(CC(=O)Nc1c(C)cccc1C)Cc1ccccc1 | inactive | inactive | inactive | inactive | inactive | inactive | inactive | –
15 | C[C@]1(Cn2ccnn2)[C@H](C(=O)O)N2C(=O)C[C@H]2S1(=O)=O | inactive | inactive | inactive | inactive | – | inactive | inactive | –
16 | C[C@@H](N)C(=O)O | inactive | inactive | inactive | inactive | inactive | inactive | inactive | –
17 | Cc1cccc(C)c1NC(=O)CC12CCCN1CCC2 | inactive | inactive | inactive | inactive | inactive | inactive | inactive | –
18 | OCc1ccc(Cl)cc1Cl | inactive | inactive | inactive | inactive | inactive | inactive | inactive | –
19 | CC(=O)N[C@@H](CC(C)C)C(=O)O | inactive | inactive | inactive | inactive | inactive | inactive | – | –
20 | O=C(O)COC(=O)Cc1ccccc1Nc1c(Cl)cccc1Cl | inactive | inactive | inactive | inactive | – | inactive | inactive | –
21 | CCS(=O)(=O)CCn1c([N+](=O)[O-])cnc1C | inactive | inactive | inactive | inactive | inactive | inactive | – | –
22 | NCc1ccc(S(N)(=O)=O)cc1 | inactive | inactive | inactive | – | inactive | inactive | inactive | inactive
23 | O=C(O)CCCCC1CCSS1 (stereo not drawn) | inactive | inactive | inactive | – | – | inactive | inactive | inactive
24 | CC(C)(C)C(=O)OCOC(=O)[C@@H]1N2C(=O)[C@@H](NC(=O)[C@H](N)c3ccccc3)[C@H]2SC1(C)C | inactive | inactive | inactive | inactive | inactive | inactive | inactive | –
25 | O=S1(=O)OC(c2ccc(O)cc2)(c2ccc(O)cc2)c2ccccc21 | inactive | inactive | inactive | – | – | inactive | inactive | –
26 | CC(C)(C)NCC(O)COc1cccc2c1CCC(=O)N2 (stereo not drawn) | inactive | inactive | inactive | inactive | inactive | inactive | inactive | –
27 | FC(F)(F)C(Cl)Br (stereo not drawn) | inactive | inactive | inactive | inactive | inactive | inactive | inactive | –
28 | CC(CN(C)C)C(C)(O)Cc1ccc(Cl)cc1 (stereo not drawn) | inactive | inactive | inactive | inactive | – | inactive | 12.3 µM (active) | –
